Compound activity deposited in PubChem by National Center for Advancing Translational Sciences (NCATS).
FMDV inh = High Throughput Screening for Foot and Mouth Disease Virus Antivirals; 1.2% of 410,000 active; FMDV antiviral cell-based qHTS; AID 1159524, 2015; Potency, µM (highest dose often 57.9 µM), most hits filed as inhibitors; calls by dose curve; tested in HEK293T cells; further: read-out not given here; nearly all actives have a fitted effect of over 45% in size
MARV entry inh = qHTS for inhibitors of binding or entry into cells for Marburg Virus. Marburg virus pseudotyped entry inhibition, cell reporter. 1.8% of 300,000 active. Potency, µM (doses to about 37.8 µM), actives largely listed as inhibitors; calls by dose curve; tested in HEK293 cells
LASV entry inh = qHTS for Inhibitors of binding or entry into cells for Lassa Virus | Lassa virus pseudotype entry inhibition, cell reporter | 1.2% of 300,000 active | Potency, µM (titrated, usually from 37.9 µM), usual class: inhibitors; calls by dose curve; tested in HEK293 cells; further: nearly all actives have a fitted effect of over 50% in size
HCMV antiviral = qHTS Assay for inhibitors of the human cytomegalovirus (HCMV) | HFF cells, HCMV-luciferase reporter, 72 h; hits give low values | activity change, negative = inhibition, % at 57.5 µM | 4.5% of 410,000 active | AID 1259415, 2018; in the data active means activity change below about -60%; inconclusive means no clear call, values can overlap the other calls; inactive means above about -39%
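HFF cells seeded 16 h at 37C, treated with compounds, infected with luciferase-reporter HCMV at MOI 1 PFU/cell; luciferase read at 72 h post infection, normalized to buffer-only and Salinomycin controls.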
HCV inhibitor = qHTS Assay for Inhibitors of Hepatitis C Virus (HCV). Huh7.5.1 HCVcc-Cre infection, luciferase reporter, 44 h. Potency, µM (top dose mostly 41.8 µM), hits mostly inhibitors. 3.4% of 340,000 active. AID 651820, 2012; active means well fitted inhibition curve with a large enough effect; inconclusive means small, poorly fitted or top-dose-only effect, or another doubt; inactive means no such curve, though single readings can be large or run the other way
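1,000 cells/well; 4 h culture; + compound; + HCVcc-Cre (~0.5 moi); 44 h; luciferase substrate, RT 15 min; read 15 sec.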
Each line names hits and unclear results; the compound was inactive in the other large screens; ! = not active in a repeat. Hits are enriched below; roughly 7.9% of the tested compounds scored in any of these assays.

CCc1nn(C(C)C(=O)Nc2cccc(C)c2C)c(=O)c2cc3occc3n12 (stereo unspecified)	HCV inhibitor 11µM
COc1ccc(-c2sc(NC(C)=O)nc2-c2ccccc2)cc1	HCV inhibitor inconclusive
CCOc1ccc(NC(=O)c2ccc(CNc3c(N4CCCC4)c(=O)c3=O)cc2)cc1	none (no result: MARV entry inh, LASV entry inh)
CC(C)c1ccccc1OCC(=O)Nc1ccc2[nH]ncc2c1	LASV entry inh inconclusive, HCMV antiviral inconclusive, HCV inhibitor 22.4µM
Nc1c2c(nc3ccc(Br)cc13)N(Cc1ccccc1)CC2	HCV inhibitor 10µM
CCNc1ccc(S(=O)(=O)NCCN(C)C)cc1[N+](=O)[O-]	none (no result: MARV entry inh, LASV entry inh)
C(=N\Nc1nc(N2CCOCC2)nc(N2CCOCC2)n1)/c1cccnc1	none
Cc1ccc(-n2c(C)cc(/C=N/NC(=O)c3ccc(CN4CCOCC4)cc3)c2C)cc1	FMDV inh inconclusive, HCMV antiviral inconclusive, HCV inhibitor 10µM
O=S(=O)(c1ccc(F)cc1)c1nc(-c2ccco2)oc1Nc1ccc(F)cc1	HCMV antiviral -73.6, HCV inhibitor inconclusive
C/C(=N\Nc1ccc2nncn2n1)c1ccco1	MARV entry inh inconclusive
O=C(/C=C/c1cccc(F)c1)NC1CCN(Cc2ccccc2)CC1	HCMV antiviral -63.4
O=C(c1ccc2nc(-c3ccco3)c(-c3ccco3)nc2c1)N1CCN(c2ccccc2)CC1	FMDV inh inconclusive, MARV entry inh 16.4µM, HCMV antiviral -107.7, HCV inhibitor inconclusive
COc1cc(=O)n2c(c1C(=O)NC(C)c1ccco1)CCN(Cc1ccccc1Cl)CC2 (stereo unspecified)	none (no result: MARV entry inh, LASV entry inh, HCMV antiviral, HCV inhibitor)
CN1CCN(S(=O)(=O)Cc2ccc(Cl)cc2)CC1	none
COC(=O)C/C=C\[C@@H](C)[C@@H](/C=N\OC[C@@H](C)[C@H](OCc1ccccc1)C(C)C)NS(=O)(=O)c1ccc(C)cc1	none (no result: FMDV inh, LASV entry inh, HCMV antiviral, HCV inhibitor)
Cc1oc(-c2ccccc2NC(=O)c2ccccn2)nc1CNC(=O)c1cccc(C#CC(C)(C)O)c1	none (no result: MARV entry inh, LASV entry inh, HCMV antiviral, HCV inhibitor)
Clc1ccc(CSc2nnc(-c3ccc4c(c3)OCO4)o2)cc1	MARV entry inh inconclusive
NC[C@H]1O[C@@H](n2ccc(N)nc2=O)[C@H](O)[C@@H]1O	HCMV antiviral -87 (no result: MARV entry inh, LASV entry inh, HCV inhibitor)
O=S(=O)(c1ccc(C2CCCCC2)cc1)N1CCN(c2cc(Cl)ccc2Cl)CC1	none (no result: HCV inhibitor)
O=C(NCc1ccccc1CN1CCCC1)C1CCN(S(=O)(=O)c2ccc(F)c(F)c2)CC1	MARV entry inh inconclusive, HCMV antiviral -100.9
CCOc1ccc(NC(=O)CCNc2c(N3CCCC3)c(=O)c2=O)cc1	MARV entry inh inconclusive, HCMV antiviral -61
CC(Sc1ccccc1)C(=O)N1CCN(S(=O)(=O)c2ccccc2C(F)(F)F)CC1 (stereo unspecified)	FMDV inh inconclusive (no result: HCMV antiviral)
Cc1ccc(NC(=S)NCc2ccccn2)cc1	none
O=C(CCl)NCCCN(C(=O)C(Cl)Cl)c1ccc([N+](=O)[O-])cc1	HCMV antiviral -103.2, HCV inhibitor inconclusive (no result: MARV entry inh, LASV entry inh)
O=C(CNC(=O)c1cccc(Br)c1)N/N=C/c1ccc2c(c1)OCO2	HCMV antiviral -74.2
Cc1c(C)n(Cc2ccc(F)cc2)c2ccc(C(=O)N3CCN(c4ccc(Cl)cc4)CC3)cc12	none (no result: MARV entry inh, HCV inhibitor)
C#CCN(C[C@@H]1[C@@H](OC(=O)NC2CCCC2)[C@@H](OC(=O)NC2CCCC2)Cn2c(=O)ccc(=O)n21)S(=O)(=O)c1ccc(C)cc1	FMDV inh inconclusive, HCMV antiviral -101 (no result: MARV entry inh, LASV entry inh, HCV inhibitor)
COc1ccc2c(CNCc3ccco3)c(C(=O)O)n(Cc3cccc(F)c3)c2c1	none (no result: MARV entry inh, HCV inhibitor)
CC(C)C(=O)N1CCN(c2ccc(NC(=O)c3ccc([N+](=O)[O-])o3)cc2)CC1	HCMV antiviral -98.2, HCV inhibitor inconclusive
O=C(c1ccccc1)N1CCCC(c2ccc(Cl)cc2)=N1	LASV entry inh inconclusive, HCV inhibitor inconclusive (no result: FMDV inh)
Cc1cc(Br)ccc1SCC(=O)OC/C(O)=C(\C#N)c1nc2ccccc2[nH]1	HCMV antiviral -83.8 (no result: MARV entry inh, LASV entry inh)
CN(C)c1ccc(CNC(=O)c2ccc(NC(=O)N3CCCCc4ccccc43)cc2)cc1	none (no result: MARV entry inh, HCV inhibitor)
COc1ccccc1S(=O)(=O)N(C)C[C@H]1OCc2cnnn2CCCC(=O)N([C@H](C)CO)C[C@@H]1C	none (no result: MARV entry inh, LASV entry inh, HCV inhibitor)
CCC1(c2ccccc2)CN(C)C1=O (stereo unspecified)	HCMV antiviral -79 (no result: MARV entry inh, LASV entry inh, HCV inhibitor)
NC(=O)c1ncn([C@@H]2O[C@H](CO)[C@@H](O)[C@H]2O)n1	MARV entry inh inconclusive, LASV entry inh 23µM!
CC(C(=O)NC1C=CS(=O)(=O)C1)N1C(=O)/C(=C/c2cccc(Cl)c2)SC1=S (stereo unspecified)	HCMV antiviral -65.0 (no result: MARV entry inh, LASV entry inh)
c1sc2[n+](c1C13CC4CC(CC(C4)C1)C3)CCS2	FMDV inh inconclusive, MARV entry inh inconclusive, HCMV antiviral -64
CCOc1cc(-c2nc(-c3ccccc3)c(-c3cc([N+](=O)[O-])ccc3C)[nH]2)ccc1O	FMDV inh inconclusive, MARV entry inh inconclusive, HCMV antiviral -82, HCV inhibitor inconclusive
CC(C)c1ccc(COC(=O)CN2C(=O)NC3(CCCCC3C)C2=O)cc1 (stereo unspecified)	MARV entry inh inconclusive, LASV entry inh inconclusive, HCV inhibitor 14µM
Cc1ccc(-c2cc(C#N)c(=O)n(Cc3c(Cl)cccc3Cl)c2)cc1	HCMV antiviral -62
CSc1ccc(S(=O)(=O)Nc2ccc3c(c2)NC(=O)CC3)cc1	none
O=C(c1ccc2c(=O)n(Cc3ccccc3)c(=S)[nH]c2c1)N1CCCC1	MARV entry inh inconclusive, HCMV antiviral inconclusive
CC(=O)Nc1ccc(NC(=O)COC(=O)c2ccc(S(=O)(=O)N(C)c3ccccc3)cc2)cc1	HCMV antiviral -100 (no result: MARV entry inh, LASV entry inh)
CCc1ccc(NC(=O)c2ccc(F)c(S(=O)(=O)N3CCc4ccccc4C3)c2)cc1	LASV entry inh inconclusive, HCMV antiviral -68 (no result: MARV entry inh, HCV inhibitor)
CCCn1c(CCC(=O)Nc2ccc(OCC)cc2)nc2cccnc21	none (no result: HCV inhibitor)
CN(C)CCCCOc1ccc(Br)cc1Cl	MARV entry inh inconclusive, HCV inhibitor 10µM
O=C(CCc1nnc2n(Cc3ccccc3Cl)c(=O)c3ccccc3n12)Nc1ccc(F)cc1	MARV entry inh inconclusive (no result: LASV entry inh, HCV inhibitor)
O=C(/C=C/c1cccc(Br)c1)NC1CCN(Cc2ccccc2)CC1	FMDV inh inconclusive, MARV entry inh inconclusive, HCMV antiviral inconclusive, HCV inhibitor inconclusive
C#CCN(C[C@@H]1[C@@H](OC(=O)NC2CC2)[C@@H](OC(=O)NC2CC2)CN(C(=O)OC(C)C)N1C(=O)OC(C)C)S(=O)(=O)c1ccc(C)cc1	none (no result: MARV entry inh, LASV entry inh, HCV inhibitor)
O=C(NCc1ccc(Cl)cc1)C1CCN(S(=O)(=O)c2ccc(N3CCCC3=O)cc2)CC1	FMDV inh inconclusive, HCMV antiviral inconclusive, HCV inhibitor 11.2µM (no result: MARV entry inh, LASV entry inh)
O=C(Nc1cccc(Cl)c1)Nc1nnc(CSCCOc2ccc(Cl)cc2)s1	FMDV inh inconclusive, MARV entry inh inconclusive, LASV entry inh inconclusive, HCMV antiviral -72.0, HCV inhibitor 2.51µM
COc1ccc(S(=O)(=O)NCc2ccc(C(=O)NCc3cccnc3)cc2)cc1	none (no result: FMDV inh, MARV entry inh, LASV entry inh, HCV inhibitor)
CCOC(=O)c1c(C)c(C(=O)NCc2ccc(Cl)cc2)c(C)n1C	none (no result: LASV entry inh, HCV inhibitor)
CC1CC2CCCC(O)=C2C(=O)O1 (stereo unspecified)	HCMV antiviral -61 (no result: MARV entry inh, LASV entry inh)
